Assay results as given in PubChem BioAssay (EPA / NIEHS).
More than one record can exist for a structure, and the calls need not agree. Activity calls are given as the source filed them. The calls were made as follows: active = hit-call score of the fitted dose curve at least 0.9, where 1 is the maximum; inactive = score below 0.9.

Read-out: Interleukin 6 (IL6), IL6 (gene 3569)
Assay: BSK_BT_xIL6: BioMAP Diversity Plus: BT Assay for Interleukin 6 (IL6) Biomarker Activity (AID 2284228)
Details: primary human B cells with PBMC
Description: BSK_BT is a cell-based, multiplexed-readout assay that uses B cell and peripheral blood mononuclear cells, a human vascular primary cell co-culture, with measurements taken at 24 hours after chemical dosing in a microplate: 96-well plate.BSK_BT_xIL6 is an assay component measured in the BSK_BT assay. It measures secreted IL-6 related to regulation of gene expression using LumineX xMAP technology.Data from the assay component BSK_BT_xIL6 was analyzed at the endpoint, BSK_BT_xIL6, in the positive analysis fitting direction relative to DMSO as the negative control and baseline of activity. Using a type of cytokine quantitation reporter, gain or loss-of-signal activity can be used to understand protein changes. To generalize the intended target to other relatable targets, this assay endpoint is annotated to the 'cytokine' intended target family, where the subfamily is 'interleukins'.
The levels of cell surface (or secreted, indicated by the prefix "s") biomarker endpoints were measured by ELISA. Overt cytotoxicity to cells in confluent adherent cultures (all systems other than the BT system) was assessed by measuring total protein levels using sulforhodamine B (SRB) staining in parallel cultures at the time of biomarker measurements, indicated as SRB endpoints. For proliferation assays for adherent cell types, individual cell types are cultured at sub-confluence and relative cell numbers quantified by SRB staining at time points optimized for each system (48 h: 3C and CASM3C systems; 72 h: BT and HDF3CGF systems; 96 h: SAg system). SRB was performed by staining cells with 0.1% SRB after fixation with 10% TCA and reading wells at 560 nm.Viability and proliferation of PBMC (T cells) was quantified by Alamar Blue reduction for the SAg and BT systems. For PBMC viability (referred to as PBMC Cytotoxicity within the assay endpoint names), cells were plated (75,000/well in a 96-well plate) and then chemical samples added for 1 h before addition of activators, SEB and TSST-1 (20 ng/mL final concentration each). Cells were incubated for 90 h. Then, Alamar Blue (20 uL/well) (Invitrogen, Cat DAL1100) was added for 6 h, and the plates were read with a fluorescence microplate reader at 546/580 nm (excitation/emission). For PBMC proliferation, cells were plated and activated as above but incubated for only 16 h prior to addition of Alamar Blue. Plates were read after 6 h.

Row | SMILES | outcome | AC50
1 | Cc1cccnc1 | inactive | –
2 | Cc1cc(-n2nc3ccc(Cl)cc3n2)c(O)c(C(C)(C)C)c1 | inactive | –
3 | CC(C)CC(=O)CC(C)CC(C)C (stereo unspecified) | inactive | –
4 | CCCCCCCCCCC1CO1 (stereo unspecified) | inactive | –
5 | OC(C(F)(F)F)(C(F)(F)F)C(O)(C(F)(F)F)C(F)(F)F | inactive | 39.5 µM (active)
6 | CCCCCCC(O)CCCCCCCCCCC(=O)OC (stereo unspecified) | inactive | –
7 | CCCCCCCCCC/C=C/C1CC(=O)OC1=O (stereo unspecified) | inactive | –
8 | CC[N+](CC)(CC(=O)Nc1c(C)cccc1C)Cc1ccccc1 | inactive | –
9 | CCCCCCCCCCCCCCCCCC[N+](C)(C)C | – | 5 µM (active)
10 | O=C(C(=O)c1ccccc1)c1ccccc1 | inactive | –
11 | CN(C)c1ccc(C(c2ccccc2)c2ccc(N(C)C)cc2)cc1 | – | 14.6 µM (active)
12 | CN(C)CCC(c1ccc(Cl)cc1)c1ccccn1 (stereo unspecified) | inactive | –
13 | Sc1nc2ccccc2s1 | inactive | –
14 | COC(=O)/C=C\C(=O)OC | – | 14.5 µM (active)
15 | Oc1cccc2ccccc12 | – | 0.0576 µM (active)
